Data published in PubChem BioAssay (NCATS).
Inconclusive results are not listed. Entries that show only a call come without a potency. Activity calls are given as the source filed them. Unless noted, the call rests on the fitted dose curve; in most records, active means well fitted curve in the direction sought with a large enough effect; inconclusive means small, poorly fitted or top-dose-only effect, or another doubt; inactive means no such curve, though single readings can be large; an effect the other way counts as inactive or inconclusive.

biological target: Calcium and integrin-binding protein 1 (Homo sapiens) (UniProt Q99828); assay: Validation qHTS for Identification of Calcium Integrin Binding protein 1 (CIB1) Competitor (AID 1508618); details: CIB1-GST / FITC-alphaIIb peptide fluorescence polarization; series mostly up to 114 µM
In short: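 In this qHTS validation, the LOPAC set (up to 114 uM) was tested for blocking CIB1 binding to a fluorescein-tagged alphaIIb peptide, with FP detection at 480/540 nm.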

Sequence of Calcium and integrin-binding protein 1 (Homo sapiens) (Q99828 whole entry, looked up): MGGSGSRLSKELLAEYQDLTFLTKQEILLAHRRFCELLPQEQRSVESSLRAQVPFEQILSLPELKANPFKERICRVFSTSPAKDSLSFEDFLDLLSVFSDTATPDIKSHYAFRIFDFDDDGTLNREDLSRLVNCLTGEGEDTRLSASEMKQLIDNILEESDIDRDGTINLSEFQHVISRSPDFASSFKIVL

For `CC(Cc1ccc(O)cc1)NCC(O)c1cc(O)cc(O)c1` (stereo unspecified), which outcome is on record?
The outcome was “inactive”.

With `C[N+]1(C)C2CCC1CC(OC(=O)C(CO)c1ccccc1)C2` (stereo unspecified) as the molecule, how does the outcome read?
The outcome was “inactive”.

For `NC(CCP(=O)(O)O)C(=O)O` (stereo unspecified), which outcome is on record?
Its outcome is “inactive”.

With `C[C@@H]1O[C@H](C[N+](C)(C)C)C[C@H]1O` as the molecule, how does the outcome read?
Its outcome is “inactive”.

With `Oc1ccc2c3c1O[C@H]1c4[nH]c5c(c4C[C@@]4(O)[C@@H](C2)N(CC2CC2)CC[C@]314)C[C@@]1(O)[C@H]2Cc3ccc(O)c4c3[C@@]1(CCN2CC1CC1)[C@H]5O4` as the molecule, how does the outcome read?
The outcome was “inactive”.

For `S=C(NC1CCCCC1)N1CCC(c2cnc[nH]2)CC1`, which outcome is on record?
Its outcome is “inactive”.

For `CC1=NN=C(c2ccc(N)cc2)c2cc3c(cc2C1)OCO3`, which outcome is on record?
Its outcome is “inactive”.

With `NC(=NCCC[C@H](N)C(=O)O)N[N+](=O)[O-]` as the molecule, how does the outcome read?
Its outcome is “inactive”.

For `O=C1CCCN1CC#CCN1CCCC1`, which outcome is on record?
The outcome was “inactive”.

Which outcome does the source give for `CC(=O)NCCc1c[nH]c2ccccc12` here?
Its outcome is “inactive”.

biological target: Calcium and integrin-binding protein 1 (Homo sapiens) (UniProt Q99828); assay: Primary qHTS for Identification of Calcium Integrin Binding Protein 1 (CIB1) Competitor (AID 1508620); details: CIB1-GST / FITC-alphaIIb peptide fluorescence polarization; series mostly up to 57.7 µM;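 further: GST tagged CIB1 binding a fluorescein labelled alphaIIb integrin peptide tracer; top concentration of the series differs between compounds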
In short: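 Fluorescence polarization competition: CIB1-GST (1 uM final) preincubated with compound 15 min at room temperature, then FITC-labeled alphaIIb peptide (100 nM final) added for another 15 min. Polarization read at Ex 480/Em 540.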

With `O=C(N[C@H]1CN2CCC1CC2)c1ccc(Cl)cc1` as the molecule, how does the outcome read?
The outcome was “inactive”.

For `COC(=O)[C@@H](N)CCCN=C(N)N[N+](=O)[O-]`, which outcome is on record?
Its outcome is “inactive”.

For `O=[N+]([O-])/N=C1\NCCN1Cc1ccc(Cl)nc1`, which outcome is on record?
Its outcome is “inactive”.

For `CCCN(CCC)c1c([N+](=O)[O-])cc(S(N)(=O)=O)cc1[N+](=O)[O-]`, which outcome is on record?
Its outcome is “inactive”.

For `Oc1ccc2c3c1O[C@H]1c4[nH]c5c(c4C[C@@]4(O)[C@@H](C2)N(CC2CC2)CC[C@]314)C[C@@]1(O)[C@H]2Cc3ccc(O)c4c3[C@@]1(CCN2CC1CC1)[C@H]5O4`, which outcome is on record?
The outcome was “inactive”.

For `CCO/N=C(\CC)C1=C(O)CC(c2c(C)cc(C)cc2C)CC1=O` (stereo unspecified), which outcome is on record?
Its outcome is “inactive”.

With `CC[C@@]1(O)C(=O)OCc2c1cc1n(c2=O)Cc2cc3ccccc3nc2-1` as the molecule, how does the outcome read?
The outcome was “inactive”.

Which outcome does the source give for `O=C(Nc1ccccc1-c1ccc(Cl)cc1)c1cccnc1Cl` here?
The outcome was “inactive”.

For `CC1=NN=C(c2ccc(N)cc2)c2cc3c(cc2C1)OCO3`, which outcome is on record?
The outcome was “inactive”.

With `O=C(O)c1cc(Oc2ccc(C(F)(F)F)cc2Cl)ccc1[N+](=O)[O-]` as the molecule, how does the outcome read?
Its outcome is “inactive”.

With `Cc1cc(O)ccc1Cl` as the molecule, how does the outcome read?
The outcome was “inactive”.

Which outcome does the source give for `Nc1ccc(Cl)cc1` here?
The outcome was “inactive”.

With `NC1CC1c1ccccc1` (stereo unspecified) as the molecule, how does the outcome read?
Its outcome is “inactive”.

Which outcome does the source give for `Nc1c(Cl)c(Cl)c(Cl)c(Cl)c1Cl` here?
Its outcome is “inactive”.

For `O=[N+]([O-])c1cc([N+](=O)[O-])c2ccccc2c1`, which outcome is on record?
The outcome was “inactive”.

Which outcome does the source give for `CC(O)CN1CCN(CC(=O)[O-])CCN(CC(=O)[O-])CCN(CC(=O)[O-])CC1.[Gd+3]` (stereo unspecified) here?
The outcome was “inactive”.

Which outcome does the source give for `CCCCOC(=O)c1ccccc1C(=O)OCc1ccccc1` here?
The outcome was “inactive”.

Which outcome does the source give for `O=[N+]([O-])c1c2ccccc2cc2ccccc12` here?
Its outcome is “inactive”.

For `CC(=O)NCCc1c[nH]c2ccccc12`, which outcome is on record?
Its outcome is “inactive”.

tested on: not listed separately; assay: Primary qHTS for small molecule stabilizers of the endoplasmic reticulum resident proteome: Secreted ER Calcium Modulated Protein (SERCaMP) assay (AID 1508630); details: SH-SY5Y GLuc-SERCaMP (Gaussia luciferase released on ER calcium loss) secretion, thapsigargin, luminescence; series mostly up to 38.4 µM
In short: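 The SH-SY5Y reporter protocol was run at 3 concentrations up to 38.3 uM (primary) or 11 concentrations (follow-up): 16 h compound, 100 nM thapsigargin for 4 h, then extracellular luciferase luminescence.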

With `O=C(N[C@H]1CN2CCC1CC2)c1ccc(Cl)cc1` as the molecule, how does the Potency read?
Its Potency is “inactive”.

Which Potency does the source give for `COC(=O)[C@@H](N)CCCN=C(N)N[N+](=O)[O-]` here?
The Potency was “inactive”.

For `CC(Cc1ccc(O)cc1)NCC(O)c1cc(O)cc(O)c1` (stereo unspecified), which Potency is on record?
The Potency was “inactive”.

For `C[N+]1(C)C2CCC1CC(OC(=O)C(CO)c1ccccc1)C2` (stereo unspecified), which Potency is on record?
The Potency was “inactive”.

Which Potency does the source give for `NC(CCP(=O)(O)O)C(=O)O` (stereo unspecified) here?
Its Potency is “inactive”.

With `C[C@@H]1O[C@H](C[N+](C)(C)C)C[C@H]1O` as the molecule, how does the Potency read?
Its Potency is “inactive”.

For `O=[N+]([O-])/N=C1\NCCN1Cc1ccc(Cl)nc1`, which Potency is on record?
The Potency was “inactive”.

Which Potency does the source give for `CCCN(CCC)c1c([N+](=O)[O-])cc(S(N)(=O)=O)cc1[N+](=O)[O-]` here?
Its Potency is “inactive”.

Which Potency does the source give for `Oc1ccc2c3c1O[C@H]1c4[nH]c5c(c4C[C@@]4(O)[C@@H](C2)N(CC2CC2)CC[C@]314)C[C@@]1(O)[C@H]2Cc3ccc(O)c4c3[C@@]1(CCN2CC1CC1)[C@H]5O4` here?
The Potency was “inactive”.

Which Potency does the source give for `S=C(NC1CCCCC1)N1CCC(c2cnc[nH]2)CC1` here?
Its Potency is “inactive”.

With `CCO/N=C(\CC)C1=C(O)CC(c2c(C)cc(C)cc2C)CC1=O` (stereo unspecified) as the molecule, how does the Potency read?
Its Potency is “inactive”.

With `CC[C@@]1(O)C(=O)OCc2c1cc1n(c2=O)Cc2cc3ccccc3nc2-1` as the molecule, how does the Potency read?
The Potency was “inactive”.

For `CC(C)Oc1cccc(NC(=O)c2ccccc2C(F)(F)F)c1`, which Potency is on record?
The Potency was “inactive”.

For `O=C(Nc1ccccc1-c1ccc(Cl)cc1)c1cccnc1Cl`, which Potency is on record?
Its Potency is “inactive”.

For `CC1=NN=C(c2ccc(N)cc2)c2cc3c(cc2C1)OCO3`, which Potency is on record?
The Potency was “inactive”.

For `CCCCCCCCCCCCCCCC[N+](C)(C)C`, which Potency is on record?
Its Potency is “inactive”.

With `NC(=NCCC[C@H](N)C(=O)O)N[N+](=O)[O-]` as the molecule, how does the Potency read?
The Potency was “inactive”.

Which Potency does the source give for `O=C(O)c1cc(Oc2ccc(C(F)(F)F)cc2Cl)ccc1[N+](=O)[O-]` here?
The Potency was “inactive”.

For `Cc1cc(O)ccc1Cl`, which Potency is on record?
The Potency was “inactive”.

Which Potency does the source give for `NC1CC1c1ccccc1` (stereo unspecified) here?
The Potency was “inactive”.

With `O=[N+]([O-])c1cc([N+](=O)[O-])c2ccccc2c1` as the molecule, how does the Potency read?
Its Potency is “inactive”.

For `O=C1CCCN1CC#CCN1CCCC1`, which Potency is on record?
The Potency was “inactive”.

Which Potency does the source give for `CC(O)CN1CCN(CC(=O)[O-])CCN(CC(=O)[O-])CCN(CC(=O)[O-])CC1.[Gd+3]` (stereo unspecified) here?
The Potency was “inactive”.

For `CCCCOC(=O)c1ccccc1C(=O)OCc1ccccc1`, which Potency is on record?
The Potency was “inactive”.

For `CC(=O)NCCc1c[nH]c2ccccc12`, which Potency is on record?
Its Potency is “inactive”.

tested on: not listed separately; assay: A High-Content qHTS Against Drug Library for the Identification of Small Molecules that Inhibit DYT1 Early Onset Primary Dystonia-Associated Cell Pathology (AID 1645839; calls by dose curve; further: potency means the concentration at half of the fitted maximal effect); details: HEK293 Flp-In EGFP-delE TorsinA, punctate imaging, 48 h; series mostly up to 91.7 µM
In short: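 Induced EGFP-delE TorsinA cells are imaged after 48 h of compound treatment. Punctate fusion-protein distribution gives the %pathology value, while nuclei counts flag toxicity. Wild-type EGFP-hTOR1A cells define the normal pattern.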

With `CC(Cc1ccc(O)cc1)NCC(O)c1cc(O)cc(O)c1` (stereo unspecified) as the molecule, how does the Potency read?
Its Potency is “inactive”.

For `O=[N+]([O-])/N=C1\NCCN1Cc1ccc(Cl)nc1`, which Potency is on record?
Its Potency is “inactive”.

Which Potency does the source give for `CCCN(CCC)c1c([N+](=O)[O-])cc(S(N)(=O)=O)cc1[N+](=O)[O-]` here?
Its Potency is 28.2 µM (active).

With `CCO/N=C(\CC)C1=C(O)CC(c2c(C)cc(C)cc2C)CC1=O` (stereo unspecified) as the molecule, how does the Potency read?
The Potency was “inactive”.

With `O=C(Nc1ccccc1-c1ccc(Cl)cc1)c1cccnc1Cl` as the molecule, how does the Potency read?
Its Potency is “inactive”.

For `CCCCCCCCCCCCCCCC[N+](C)(C)C`, which Potency is on record?
The Potency was 12.6 µM (active).

With `O=C(O)c1cc(Oc2ccc(C(F)(F)F)cc2Cl)ccc1[N+](=O)[O-]` as the molecule, how does the Potency read?
The Potency was “inactive”.

Which Potency does the source give for `Cc1cc(O)ccc1Cl` here?
Its Potency is “inactive”.

Which Potency does the source give for `Nc1c(Cl)c(Cl)c(Cl)c(Cl)c1Cl` here?
The Potency was “inactive”.

With `O=[N+]([O-])c1cc([N+](=O)[O-])c2ccccc2c1` as the molecule, how does the Potency read?
The Potency was “inactive”.

For `CC(O)CN1CCN(CC(=O)[O-])CCN(CC(=O)[O-])CCN(CC(=O)[O-])CC1.[Gd+3]` (stereo unspecified), which Potency is on record?
Its Potency is “inactive”.

Which Potency does the source give for `CCCCOC(=O)c1ccccc1C(=O)OCc1ccccc1` here?
The Potency was “inactive”.
